From the supplement of paper PMC12282887
± gives the standard deviation of the averaged measurements.

Tests used:
Experiment in all cases: promoter activity interaction Z-score (Lux/OD deviation from empty-vector control); higher = stronger promoter induction by the compound
[1] = tested on: E. coli BW25113 acrABp lux reporter
How it was run: (§1)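 Wild-type E. coli BW25113 and three single-gene deletion strains, each carrying a low-copy luxCDABE promoter reporter, were grown at 37°C in 40 µl LB Lennox per well of a 384-well plate. Every compound was applied at four 1:2 dilutions in biological duplicates, and OD600 and luminescence were read every 30 min for 12 h. Integration covered 0–8 h for wild type and 1–9 h for deletion strains, and wells under 10% of the median growth value were removed. Scores are Z-transformed residuals of growth-normalised luminescence fitted against a control.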

[2] = tested on: E. coli BW25113 micFp lux reporter
How it was run: as §1

[3] = tested on: E. coli BW25113 ompFp lux reporter
How it was run: as §1

[4] = tested on: E. coli BW25113 robp lux reporter
How it was run: as §1

[5] = tested on: E. coli BW25113 soxSp lux reporter
How it was run: as §1

[6] = tested on: E. coli BW25113 tolCp lux reporter
How it was run: as §1

[7] = 0.063 µg/ml, genetic background: wild type
[8] = 0.063 µg/ml, genetic background: ΔmarA
[9] = 0.063 µg/ml, genetic background: Δrob
[10] = 0.063 µg/ml, genetic background: ΔsoxS
[11] = 0.13 µg/ml, genetic background: wild type
[12] = 0.13 µg/ml, genetic background: ΔmarA
[13] = 0.13 µg/ml, genetic background: Δrob
[14] = 0.13 µg/ml, genetic background: ΔsoxS
[15] = 0.25 µg/ml, genetic background: wild type
[16] = 0.25 µg/ml, genetic background: ΔmarA
[17] = 0.25 µg/ml, genetic background: Δrob
[18] = 0.25 µg/ml, genetic background: ΔsoxS
[19] = 0.5 µg/ml, genetic background: wild type
[20] = 0.5 µg/ml, genetic background: ΔmarA
[21] = 0.5 µg/ml, genetic background: Δrob
[22] = 0.5 µg/ml, genetic background: ΔsoxS
[23] = 0.26 µg/ml, genetic background: wild type
[24] = 0.26 µg/ml, genetic background: ΔmarA
[25] = 0.26 µg/ml, genetic background: Δrob
[26] = 0.26 µg/ml, genetic background: ΔsoxS
[27] = 0.52 µg/ml, genetic background: wild type
[28] = 0.52 µg/ml, genetic background: ΔmarA
[29] = 0.52 µg/ml, genetic background: Δrob
[30] = 0.52 µg/ml, genetic background: ΔsoxS
[31] = 1 µg/ml, genetic background: wild type
[32] = 1 µg/ml, genetic background: ΔmarA
[33] = 1 µg/ml, genetic background: Δrob
[34] = 1 µg/ml, genetic background: ΔsoxS
[35] = 2.1 µg/ml, genetic background: wild type
[36] = 2.1 µg/ml, genetic background: ΔmarA

Structure (SMILES): CO[C@@]12[C@H](COC(N)=O)C3=C(C(=O)C(C)=C(N)C3=O)N1C[C@@H]1N[C@@H]12 [Mitomycin C]
- promoter activity interaction Z-score [1, 7]: 0.203 ± 0.26
- promoter activity interaction Z-score [1, 8]: -0.582 ± 1.1
- promoter activity interaction Z-score [1, 9]: 0.184 ± 0.69
- promoter activity interaction Z-score [1, 10]: 0.15 ± 0.32
- promoter activity interaction Z-score [1, 11]: -0.161 ± 0.0059
- promoter activity interaction Z-score [1, 12]: 1.65 ± 0.15
- promoter activity interaction Z-score [1, 13]: 0.0466 ± 0.51
- promoter activity interaction Z-score [1, 14]: 0.106 ± 0.043
- promoter activity interaction Z-score [1, 15]: 0.269 ± 0.076
- promoter activity interaction Z-score [1, 16]: 0.437 ± 0.76
- promoter activity interaction Z-score [1, 17]: -0.105 ± 0.42
- promoter activity interaction Z-score [1, 18]: -0.0948 ± 0.4
- promoter activity interaction Z-score [1, 19]: 0.332 ± 0.099
- promoter activity interaction Z-score [1, 20]: 1.08 ± 0.83
- promoter activity interaction Z-score [1, 21]: -0.0462 ± 0.55
- promoter activity interaction Z-score [1, 22]: 0.117 ± 0.79
- promoter activity interaction Z-score [2, 7]: 0.161 ± 0.24
- promoter activity interaction Z-score [2, 8]: 0.0738 ± 0.13
- promoter activity interaction Z-score [2, 9]: -0.0403 ± 0.002
- promoter activity interaction Z-score [2, 10]: 0.173 ± 0.094
- promoter activity interaction Z-score [2, 11]: -0.0611 ± 0.13
- promoter activity interaction Z-score [2, 12]: 0.273 ± 0.08
- promoter activity interaction Z-score [2, 13]: 0.135 ± 0.19
- promoter activity interaction Z-score [2, 14]: 0.423 ± 0.057
- promoter activity interaction Z-score [2, 15]: 0.189 ± 0.054
- promoter activity interaction Z-score [2, 16]: 0.0506 ± 0.14
- promoter activity interaction Z-score [2, 17]: -0.0293 ± 0.023
- promoter activity interaction Z-score [2, 18]: -0.0557 ± 0.14
- promoter activity interaction Z-score [2, 19]: -0.299 ± 0.0083
- promoter activity interaction Z-score [2, 20]: -0.029 ± 0.23
- promoter activity interaction Z-score [2, 21]: 0.266 ± 0.055
- promoter activity interaction Z-score [2, 22]: 0.362 ± 0.13
- promoter activity interaction Z-score [3, 7]: 0.468 ± 0.27
- promoter activity interaction Z-score [3, 8]: -0.243 ± 0.38
- promoter activity interaction Z-score [3, 9]: 0.492 ± 0.67
- promoter activity interaction Z-score [3, 10]: 0.619 ± 0.42
- promoter activity interaction Z-score [3, 11]: 0.0398 ± 0.41
- promoter activity interaction Z-score [3, 12]: 1.58 ± 1
- promoter activity interaction Z-score [3, 13]: 0.963 ± 0.14
- promoter activity interaction Z-score [3, 14]: 0.857 ± 0.077
- promoter activity interaction Z-score [3, 15]: 0.439 ± 0.22
- promoter activity interaction Z-score [3, 16]: -0.0015 ± 0.17
- promoter activity interaction Z-score [3, 17]: 1 ± 0.15
- promoter activity interaction Z-score [3, 18]: -0.0721 ± 0.25
- promoter activity interaction Z-score [3, 19]: 0.63 ± 0.16
- promoter activity interaction Z-score [3, 20]: 1.34 ± 1.3
- promoter activity interaction Z-score [3, 21]: 1.2 ± 0.71
- promoter activity interaction Z-score [3, 22]: 0.778 ± 0.46
- promoter activity interaction Z-score [4, 7]: 0.242 ± 0.52
- promoter activity interaction Z-score [4, 8]: -0.678 ± 0.028
- promoter activity interaction Z-score [4, 9]: 0.808 ± 0.56
- promoter activity interaction Z-score [4, 10]: -0.138 ± 0.57
- promoter activity interaction Z-score [4, 11]: 0.512 ± 0.4
- promoter activity interaction Z-score [4, 12]: 2.91 ± 0.44
- promoter activity interaction Z-score [4, 13]: 0.0783 ± 0.46
- promoter activity interaction Z-score [4, 14]: 0.758 ± 1.5
- promoter activity interaction Z-score [4, 15]: 1.16 ± 0.6
- promoter activity interaction Z-score [4, 16]: 0.136 ± 0.099
- promoter activity interaction Z-score [4, 17]: 0.453 ± 0.084
- promoter activity interaction Z-score [4, 18]: -0.883 ± 0.36
- promoter activity interaction Z-score [4, 19]: 1.05 ± 0.1
- promoter activity interaction Z-score [4, 20]: 0.91 ± 0.79
- promoter activity interaction Z-score [4, 21]: 0.226 ± 0.38
- promoter activity interaction Z-score [4, 22]: -0.0862 ± 0.5
- promoter activity interaction Z-score [5, 7]: 0.078 ± 0.11
- promoter activity interaction Z-score [5, 8]: -0.129 ± 0.16
- promoter activity interaction Z-score [5, 9]: -0.043 ± 0.0072
- promoter activity interaction Z-score [5, 10]: 0.00107 ± 0.095
- promoter activity interaction Z-score [5, 11]: -0.0775 ± 0.16
- promoter activity interaction Z-score [5, 12]: -0.0258 ± 0.096
- promoter activity interaction Z-score [5, 13]: -0.0896 ± 0.043
- promoter activity interaction Z-score [5, 14]: -0.0792 ± 0.22
- promoter activity interaction Z-score [5, 15]: 0.185 ± 0.009
- promoter activity interaction Z-score [5, 16]: -0.158 ± 0.067
- promoter activity interaction Z-score [5, 17]: 0.12 ± 0.092
- promoter activity interaction Z-score [5, 18]: -0.0761 ± 0.073
- promoter activity interaction Z-score [5, 19]: 0.163 ± 0.12
- promoter activity interaction Z-score [5, 20]: -0.1 ± 0.14
- promoter activity interaction Z-score [5, 21]: -0.0272 ± 0.011
- promoter activity interaction Z-score [5, 22]: 0.103 ± 0.21
- promoter activity interaction Z-score [6, 7]: 0.274 ± 0.61
- promoter activity interaction Z-score [6, 8]: -0.71 ± 0.23
- promoter activity interaction Z-score [6, 9]: -0.666 ± 0.03
- promoter activity interaction Z-score [6, 10]: 0.252 ± 0.77
- promoter activity interaction Z-score [6, 11]: 0.0384 ± 0.54
- promoter activity interaction Z-score [6, 12]: 0.367 ± 0.36
- promoter activity interaction Z-score [6, 13]: 0.81 ± 0.56
- promoter activity interaction Z-score [6, 14]: 0.264 ± 0.25
- promoter activity interaction Z-score [6, 15]: 0.00312 ± 0.045
- promoter activity interaction Z-score [6, 16]: -0.556 ± 0.81
- promoter activity interaction Z-score [6, 17]: 0.121 ± 0.86
- promoter activity interaction Z-score [6, 18]: 1.27 ± 0.93
- promoter activity interaction Z-score [6, 19]: 0.54 ± 0.56
- promoter activity interaction Z-score [6, 20]: -0.295 ± 0.4
- promoter activity interaction Z-score [6, 21]: 0.224 ± 0.11
- promoter activity interaction Z-score [6, 22]: 1.46 ± 0.25

Structure (SMILES): CCC[C@@H]1C[C@@H](C(=O)N[C@@H]([C@H]2O[C@H](SC)[C@H](O)[C@@H](O)[C@H]2O)[C@H](C)Cl)N(C)C1 [Clindamycin]
- promoter activity interaction Z-score [1, 23]: 0.462 ± 0.13
- promoter activity interaction Z-score [1, 24]: 0.688 ± 0.64
- promoter activity interaction Z-score [1, 25]: 0.443 ± 0.12
- promoter activity interaction Z-score [1, 26]: 0.20427 ± 5.4e-05
- promoter activity interaction Z-score [1, 27]: 0.0439 ± 0.28
- promoter activity interaction Z-score [1, 28]: 0.0236 ± 0.74
- promoter activity interaction Z-score [1, 29]: 0.389 ± 0.16
- promoter activity interaction Z-score [1, 30]: 0.296 ± 0.26
- promoter activity interaction Z-score [1, 31]: 0.0522 ± 0.49
- promoter activity interaction Z-score [1, 32]: -0.845 ± 0.54
- promoter activity interaction Z-score [1, 33]: 0.554 ± 0.027
- promoter activity interaction Z-score [1, 34]: 0.424 ± 0.19
- promoter activity interaction Z-score [1, 35]: 0.541 ± 0.29
- promoter activity interaction Z-score [1, 36]: -1.07 ± 0.54
- promoter activity interaction Z-score ([1]; 2.1 µg/ml, genetic background: Δrob): 0.386 ± 0.14
- promoter activity interaction Z-score ([1]; 2.1 µg/ml, genetic background: ΔsoxS): 0.958 ± 1.2
- promoter activity interaction Z-score [2, 23]: 0.509 ± 0.54
- promoter activity interaction Z-score [2, 24]: 0.0727 ± 0.038
- promoter activity interaction Z-score [2, 25]: -0.112 ± 0.21
- promoter activity interaction Z-score [2, 26]: -0.295 ± 0.22
- promoter activity interaction Z-score [2, 27]: -0.308 ± 0.46
- promoter activity interaction Z-score [2, 28]: -0.109 ± 0.1
- promoter activity interaction Z-score [2, 29]: 0.00775 ± 0.06
- promoter activity interaction Z-score [2, 30]: -0.12048 ± 8.2e-05
- promoter activity interaction Z-score [2, 31]: -0.107 ± 0.47
- promoter activity interaction Z-score [2, 32]: -0.106 ± 0.01
- promoter activity interaction Z-score [2, 33]: -0.0738 ± 0.2
- promoter activity interaction Z-score [2, 34]: 0.189 ± 0.27
- promoter activity interaction Z-score [2, 35]: 0.291 ± 0.71
- promoter activity interaction Z-score [2, 36]: -0.2694 ± 0.0025
